From PubChem BioAssay
The source made the active and inactive calls.

What was measured:
[1] = binders of probe aFSTL3 on microarray, primary screen, stem cell growth factor project, biochemical, small-molecule microarray, fluorescence 635/667 (AID 1064); settings: higher = more signal;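 also: measures binding of the biotinylated anti-FSTL3 antibody to printed compounds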
[2] = binders from COS7 lysate, DM2A8 probe, primary screen, torsin A project, cell lysate, small-molecule microarray, fluorescence 635/667 (AID 1065); settings: higher = more signal, COS7 lysate expressing mutant human TOR1A
[3] = binders of probe aFGF2 on microarray, primary screen, stem cell growth factor project, biochemical, small-molecule microarray, fluorescence 635/667 (AID 1067); settings: higher = more signal;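 also: measures binding of biotinylated aFGF2 protein to printed compounds on slides; z-score merges feature fluorescence and signal-to-noise across triplicate slides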
[4] = binders of probe aFGF10 on microarray, primary screen, stem cell growth factor project, biochemical, small-molecule microarray, fluorescence 635/667 (AID 1071); settings: higher = more signal;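 also: score merges 667 nm spot intensity and signal to noise from triplicate slides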
[5] = target: Neurogenic locus notch homolog protein 2 (Homo sapiens) (UniProt Q04721); test: Notch2 binders on small-molecule microarrays, primary screen, biochemical, small-molecule microarray, 635 nm fluorescence, stem cell growth factors (AID 1073); settings: Notch2 binding, higher = more signal
[6] = target: Pro-neuregulin-1, membrane-bound isoform (Homo sapiens) (UniProt Q02297); test: NRG1 binders on small-molecule microarrays, primary screen, psychiatric disease protein project, biochemical, small-molecule microarray, fluorescence 635/667 (AID 1075); settings: NRG1 binding, 635 nm fluorescence, higher = more signal;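 also: score combines 667 nm spot fluorescence with signal to noise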
Sequence of Pro-neuregulin-1, membrane-bound isoform (Homo sapiens) (Q02297 whole entry, looked up, the tested form may be a part, canonical isoform): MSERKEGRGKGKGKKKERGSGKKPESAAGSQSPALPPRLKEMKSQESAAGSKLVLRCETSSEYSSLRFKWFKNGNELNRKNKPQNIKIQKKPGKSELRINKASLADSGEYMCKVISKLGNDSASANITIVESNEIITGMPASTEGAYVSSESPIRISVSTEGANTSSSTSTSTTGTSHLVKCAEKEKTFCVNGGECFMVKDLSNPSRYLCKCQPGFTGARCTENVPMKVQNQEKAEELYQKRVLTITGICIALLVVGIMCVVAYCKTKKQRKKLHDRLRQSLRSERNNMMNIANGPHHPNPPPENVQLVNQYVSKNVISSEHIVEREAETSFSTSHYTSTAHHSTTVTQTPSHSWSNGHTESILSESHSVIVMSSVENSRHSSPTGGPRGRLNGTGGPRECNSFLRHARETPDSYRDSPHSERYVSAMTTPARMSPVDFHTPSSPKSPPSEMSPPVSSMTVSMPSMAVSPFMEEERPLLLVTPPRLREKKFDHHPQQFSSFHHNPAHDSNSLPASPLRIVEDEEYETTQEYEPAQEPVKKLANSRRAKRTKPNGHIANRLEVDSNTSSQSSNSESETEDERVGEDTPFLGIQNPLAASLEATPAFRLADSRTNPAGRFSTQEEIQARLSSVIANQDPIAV

[7] = test system: Neuregulin-1 EGF-like domain; test: binders of neuregulin-1 EGF-like domain, primary screen, biochemical, small-molecule microarray, 635 nm fluorescence (AID 1081); settings: small-molecule microarray binding, higher = more signal;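 also: binding of the protein to compounds printed on small-molecule microarray slides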
[8] = FRG1 promoter luciferase signal modulators, primary screen, FRG1 inhibition for FSHD, cell-based, C2C12 myotubes, firefly/Renilla luciferase, luminescence (AID 1084); settings: higher = more signal, called active from +8 up or from −8 down
[9] = binders of probe aFST on microarray, primary screen, stem cell growth factor project, biochemical, small-molecule microarray, fluorescence 635/667 (AID 1086); settings: higher = more signal;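 also: score merges 667 nm fluorescence with signal-to-noise of each printed compound spot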
[10] = binders of probe aHhip on microarray, primary screen, stem cell growth factor project, biochemical, small-molecule microarray, fluorescence 635/667 (AID 1087); settings: higher = more signal;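 also: score merges spot fluorescence at 667nm with spot signal to noise ratio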
[11] = test system: PRMT1 (protein arginine N-methyltransferase 1); test: PRMT1 binders on small-molecule microarrays, primary screen, biochemical, small-molecule microarray, 635 nm fluorescence (AID 1088); settings: small-molecule microarray binding, higher = more signal;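 also: binding of Prmt1 protein to compounds spotted on small-molecule microarray slides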
[12] = yeast growth modulation, basal conditions, primary screen, YJM789 clinical isolate, OD600, 24 h (AID 1089);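 also: growth of clinical yeast isolate S. cerevisiae YJM 789 seeded 1000 cells per well; test concentration not given here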; settings: S. cerevisiae YJM789 growth, higher = more signal, called active from +8 up or from −8 down
[13] = fission yeast growth modulation, primary screen, strain 972, OD600, 24 h, no modulator (AID 1090);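 also: basal condition with compound alone and no growth modifier present; test concentration not given here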; settings: S. pombe 972 growth, higher = more signal, called active from +8 up or from −8 down
[14] = S. cerevisiae growth modulation with rapamycin, primary screen, strain BY4716, OD600, 96 h (AID 1091); settings: higher = more signal, called active from +8 up or from −8 down; also: test concentration not given here
[15] = target: Torsin-1A-interacting protein 2 (Homo sapiens) (UniProt Q8NFQ8); test: LULL1 binders on small-molecule microarray, primary screen, cell lysate, human LULL1 lysate, 635/667 nm fluorescence (AID 1092); settings: hLULL1 lysate binding, 635 nm fluorescence, higher = more signal;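 also: probe is lysate of COS7 cells overexpressing human LULL1; score merges per-feature 667 nm fluorescence with signal-to-noise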
Sequence of Torsin-1A-interacting protein 2 (Homo sapiens) (Q8NFQ8 whole entry, looked up): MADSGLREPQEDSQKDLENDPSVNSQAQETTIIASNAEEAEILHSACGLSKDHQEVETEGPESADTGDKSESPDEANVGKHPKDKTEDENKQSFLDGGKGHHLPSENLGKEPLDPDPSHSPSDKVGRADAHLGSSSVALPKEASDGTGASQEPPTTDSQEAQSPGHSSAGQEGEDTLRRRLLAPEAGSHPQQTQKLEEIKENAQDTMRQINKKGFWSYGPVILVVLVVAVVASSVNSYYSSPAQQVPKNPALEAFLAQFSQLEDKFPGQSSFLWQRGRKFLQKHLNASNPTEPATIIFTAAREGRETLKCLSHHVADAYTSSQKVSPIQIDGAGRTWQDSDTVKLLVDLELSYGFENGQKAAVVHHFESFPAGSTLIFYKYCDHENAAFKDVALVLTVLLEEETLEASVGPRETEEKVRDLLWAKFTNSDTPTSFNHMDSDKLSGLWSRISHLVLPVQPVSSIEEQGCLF

[16] = E. coli growth modulation, two-sided OD650, primary screen, E. coli filamentation project, strain DRC41, 24 h (AID 1093); settings: OD650, 24 h, higher = more signal, called active from +8 up or from −8 down;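 also: MC1000 strain lacking acrAB efflux and sulA so SOS filamentation is blocked; test concentration not given here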
[17] = small-molecule microarray binders of probe aLefty2, primary screen, biochemical, biotinylated probe, 635/667 nm fluorescence (AID 1094); settings: higher = more signal;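 also: score merges spot fluorescence near 667 nm with spot signal-to-noise ratio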
[18] = test system: Noggin (protein binding on small-molecule microarray); test: Noggin binders on small-molecule microarray, primary screen, biochemical, 635/667 nm fluorescence (AID 1095); settings: 635 nm fluorescence, higher = more signal;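 also: score merges 667 nm feature fluorescence with signal to noise over triplicate slides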
[19] = target: Neurogenic locus notch homolog protein 3 (Homo sapiens) (UniProt Q9UM47); test: NOTCH3 binders on small-molecule microarray, primary screen, biochemical, 635/667 nm fluorescence (AID 1096); settings: NOTCH3 binding, 635 nm fluorescence, higher = more signal
Sequence of Neurogenic locus notch homolog protein 3 (Homo sapiens) (Q9UM47 whole entry, looked up): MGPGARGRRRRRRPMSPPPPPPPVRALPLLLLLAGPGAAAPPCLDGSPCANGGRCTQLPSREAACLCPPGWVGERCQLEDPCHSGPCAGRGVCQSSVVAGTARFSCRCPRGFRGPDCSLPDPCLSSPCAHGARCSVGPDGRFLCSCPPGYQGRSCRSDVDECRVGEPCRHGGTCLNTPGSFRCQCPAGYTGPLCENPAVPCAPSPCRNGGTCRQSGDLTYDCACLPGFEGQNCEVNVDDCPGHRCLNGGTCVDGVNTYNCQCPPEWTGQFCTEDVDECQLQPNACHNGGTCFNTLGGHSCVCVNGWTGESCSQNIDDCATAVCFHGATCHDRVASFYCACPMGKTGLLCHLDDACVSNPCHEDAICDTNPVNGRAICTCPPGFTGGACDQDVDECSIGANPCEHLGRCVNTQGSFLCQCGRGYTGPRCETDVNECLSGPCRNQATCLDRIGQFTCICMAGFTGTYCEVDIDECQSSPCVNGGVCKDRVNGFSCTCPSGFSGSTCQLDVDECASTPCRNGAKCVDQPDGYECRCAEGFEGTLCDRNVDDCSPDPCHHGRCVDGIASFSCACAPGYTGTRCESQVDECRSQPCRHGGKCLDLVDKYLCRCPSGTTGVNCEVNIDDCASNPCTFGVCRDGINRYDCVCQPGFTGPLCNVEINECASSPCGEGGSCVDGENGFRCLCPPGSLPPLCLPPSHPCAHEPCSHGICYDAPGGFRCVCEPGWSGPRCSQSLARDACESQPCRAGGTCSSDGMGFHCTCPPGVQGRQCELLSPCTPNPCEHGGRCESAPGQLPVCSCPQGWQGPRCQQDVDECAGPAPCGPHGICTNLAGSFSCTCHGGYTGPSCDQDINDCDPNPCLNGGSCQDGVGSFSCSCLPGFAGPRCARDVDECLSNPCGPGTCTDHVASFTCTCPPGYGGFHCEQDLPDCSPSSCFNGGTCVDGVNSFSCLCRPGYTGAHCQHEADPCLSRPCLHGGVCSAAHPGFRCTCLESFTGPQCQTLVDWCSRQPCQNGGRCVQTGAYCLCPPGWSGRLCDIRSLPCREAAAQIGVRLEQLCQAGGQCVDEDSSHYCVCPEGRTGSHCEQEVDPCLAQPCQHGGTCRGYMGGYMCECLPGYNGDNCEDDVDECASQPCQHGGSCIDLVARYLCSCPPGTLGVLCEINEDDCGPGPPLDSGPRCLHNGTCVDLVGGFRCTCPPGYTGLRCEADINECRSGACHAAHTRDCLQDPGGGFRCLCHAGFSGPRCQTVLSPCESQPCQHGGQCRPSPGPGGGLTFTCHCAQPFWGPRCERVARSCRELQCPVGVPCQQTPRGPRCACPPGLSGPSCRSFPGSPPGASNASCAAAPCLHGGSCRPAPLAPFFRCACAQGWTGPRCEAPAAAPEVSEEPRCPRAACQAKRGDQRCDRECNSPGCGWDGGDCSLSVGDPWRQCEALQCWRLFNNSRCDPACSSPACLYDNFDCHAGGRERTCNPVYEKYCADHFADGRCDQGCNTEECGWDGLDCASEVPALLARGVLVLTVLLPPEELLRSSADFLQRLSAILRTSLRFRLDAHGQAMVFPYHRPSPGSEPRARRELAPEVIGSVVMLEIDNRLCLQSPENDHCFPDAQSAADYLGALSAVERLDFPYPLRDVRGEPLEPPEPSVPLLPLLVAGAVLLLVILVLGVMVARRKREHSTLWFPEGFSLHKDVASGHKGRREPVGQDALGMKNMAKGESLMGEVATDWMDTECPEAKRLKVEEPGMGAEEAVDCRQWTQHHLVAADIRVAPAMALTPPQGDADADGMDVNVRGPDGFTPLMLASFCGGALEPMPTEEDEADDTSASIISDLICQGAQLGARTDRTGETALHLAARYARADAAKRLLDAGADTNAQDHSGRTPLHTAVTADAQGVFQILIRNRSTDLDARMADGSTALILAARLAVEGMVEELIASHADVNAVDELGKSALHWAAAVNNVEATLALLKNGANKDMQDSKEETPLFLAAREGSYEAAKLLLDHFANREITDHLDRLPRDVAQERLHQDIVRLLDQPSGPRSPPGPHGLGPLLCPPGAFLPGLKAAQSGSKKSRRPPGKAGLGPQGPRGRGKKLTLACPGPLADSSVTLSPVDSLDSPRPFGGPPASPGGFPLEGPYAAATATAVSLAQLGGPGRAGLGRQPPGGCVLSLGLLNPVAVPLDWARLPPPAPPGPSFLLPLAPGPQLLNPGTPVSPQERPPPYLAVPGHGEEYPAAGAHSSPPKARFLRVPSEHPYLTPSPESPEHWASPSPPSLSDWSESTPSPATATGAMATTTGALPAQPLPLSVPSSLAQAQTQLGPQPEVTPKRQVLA

[20] = small-molecule microarray binders of probe aEGFR, primary screen, biochemical, biotinylated probe, 635/667 nm fluorescence (AID 1097); settings: higher = more signal;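 also: probe is a biotinylated anti-EGFR antibody binding compounds printed on slides; score combines fluorescence near 667 nm and signal to noise of each spot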

Structure (SMILES)	composite z-score [1]	composite z-score [2]	composite z-score [3]	composite z-score [4]	composite z-score [5]	composite z-score [6]	composite z-score [7]	z-score [8]	composite z-score [9]	composite z-score [10]	composite z-score [11]	z-score [12]	z-score [13]	z-score [14]	composite z-score [15]	z-score [16]	composite z-score [17]	composite z-score [18]	composite z-score [19]	composite z-score [20]
CO[C@H]1O[C@H](CO)[C@@H](OC(=O)Nc2cccc(F)c2)[C@H](OC(=O)Nc2ccccc2)[C@@H]1OC(=O)Nc1ccccc1	-0.139	0.995	0.185	1.17	1.51	1.51	1.19	1.17 (inactive)	0.7	-0.137	1.53	0.347 (inactive)	1.32 (inactive)	14.4 (active)	3.12	-0.621 (inactive)	0.182	0.286	1.09	0.181
N#Cc1ccc(NN2C(C(O)C(c3ccccc3)c3ccccc3)C=CC3C(=O)N(c4ccccc4)C(=O)C32)cc1 (stereo not given)	0.223	0.135	-0.0462	0.952	1.65	1.77	1.15	-0.621 (inactive)	1.93	0.0585	1.07	0.43 (inactive)	1.25 (inactive)	5.53 (inactive)	3.58	-0.0873 (inactive)	0.167	0.297	1.01	0.0981
CCCCN1CC=CC23O[C@@H]4C=CCCOC(=O)C4[C@H]2C(=O)N(CCCCCCO)[C@@H]3C1=O (stereo not given in full)	-0.206	-0.596	-0.246	-0.309	-1.1	1.2	1.41	0.357 (inactive)	-0.422	-0.7	1.31	-0.0739 (inactive)	-0.576 (inactive)	0.2 (inactive)	1.74	-0.444 (inactive)	-0.462	-0.235	0.294	-0.227
CC(C)=CCCC(C)=CC(O)C1C=CC2C(=O)N(C)C(=O)C2N1Nc1ccccc1 (stereo not given)	0.0019	0.708	0.231	0.942	1.6	1.72	1.2	-1.04 (inactive)	1.24	-0.159	1.55	-0.193 (inactive)	-1.26 (inactive)	2.76 (inactive)	3.29	-0.339 (inactive)	0.245	0.411	1.03	0.167
COC(=O)[C@]1(CCC(=O)OC(C)(C)C)N=C(c2ccc(OCCCO)cc2)O[C@@H]1c1ccccc1CN=[N+]=[N-]	0.995	-0.0569	-0.0073	0.0301	0.53	0.971	1.14	-3.06 (inactive)	0.773	-0.169	1.52	0.339 (inactive)	0.419 (inactive)	15.2 (active)	2.07	-0.511 (inactive)	0.271	-0.146	0.51	0.124
O=C1C2C=CC(C(O)c3cc(C(F)(F)F)cc(C(F)(F)F)c3)N(n3cnnc3)C2C(=O)N1Cc1ccccc1 (stereo not given)	-0.153	0.0607	-0.0628	-0.251	0.203	0.339	-0.159	1.1 (inactive)	0.368	0.144	0.369	-0.572 (inactive)	0.685 (inactive)	-0.384 (inactive)	2.5	0.0068 (inactive)	-0.191	-0.267	0.679	-0.139
Cc1ccc(S[C@]2(C(=O)NCCCN(C)C)CC(=O)N(Cc3ccccc3C(F)(F)F)[C@@H]2c2ccc(CO)cc2)cc1	0.678	-0.554	-0.138	-0.572	-1.37	0.907	-1.08	-1.31 (inactive)	0.0539	-0.0994	0.486	-0.339 (inactive)	-0.543 (inactive)	-0.914 (inactive)	1.91	0.783 (inactive)	0.0446	-0.858	-1.3	-0.227
[N-]=[N+]=NCc1ccccc1C[C@]1(C(=O)N2CCCCC2)N=C(c2ccc(OCCCO)cc2)O[C@H]1c1ccccc1N=[N+]=[N-]	0.643	0.133	0.158	0.816	1.3	1.57	1.1	-1.99 (inactive)	0.637	-0.233	1.57	-0.912 (inactive)	-0.371 (inactive)	6.08 (inactive)	3.09	-0.442 (inactive)	0.202	-0.112	1.07	0.262
COC(=O)[C@@]1(Cc2ccc(F)cc2)[C@H]2c3cc(C(=O)N(C)C)n(Cc4cc(F)c(F)c(F)c4)c3C[C@H]2CN1C(=O)c1ccccc1	0.293	-0.528	0.261	0.593	1.77	1.61	0.971	0.621 (inactive)	1.88	0.142	-0.0972	0.0065 (inactive)	1.72 (inactive)	2.54 (inactive)	3.07	-0.535 (inactive)	0.376	-0.592	1.03	0.487
CCOC(=O)C[C@H]1[C@H](OC(=O)c2ccc(C(=O)c3ccccc3)cc2)[C@@H](NC(=O)CC(C)C)c2cc(OCCCO)ccc2N1C(=O)c1ccc2ccccc2n1	-0.538	0.154	-0.0715	0.86	1.28	0.621	1.22	-0.291 (inactive)	0.334	-0.137	1.48	1.09 (inactive)	0.606 (inactive)	0.607 (inactive)	1.99	0.995 (inactive)	0.106	0.693	1.13	-0.0565
